# Experimental data as given in PubChem BioAssay AID588458 (Sanford-Burnham Center for Chemical Genomics, 2011).
# Hit rate of the full screen: of about 360,000 compounds, about 3,000 (0.83%) were called active. The entries come from a sample that favours actives as a whole. Unmarked numbers belong to inactive results. Cut-off read from the data, not from the text of the source: active = inhibition above about 50%; inactive = the rest.
# Target: DNA (cytosine-5)-methyltransferase 1 (Homo sapiens) (UniProt P26358)
# Sequence (P26358 504-1616 limits assumed): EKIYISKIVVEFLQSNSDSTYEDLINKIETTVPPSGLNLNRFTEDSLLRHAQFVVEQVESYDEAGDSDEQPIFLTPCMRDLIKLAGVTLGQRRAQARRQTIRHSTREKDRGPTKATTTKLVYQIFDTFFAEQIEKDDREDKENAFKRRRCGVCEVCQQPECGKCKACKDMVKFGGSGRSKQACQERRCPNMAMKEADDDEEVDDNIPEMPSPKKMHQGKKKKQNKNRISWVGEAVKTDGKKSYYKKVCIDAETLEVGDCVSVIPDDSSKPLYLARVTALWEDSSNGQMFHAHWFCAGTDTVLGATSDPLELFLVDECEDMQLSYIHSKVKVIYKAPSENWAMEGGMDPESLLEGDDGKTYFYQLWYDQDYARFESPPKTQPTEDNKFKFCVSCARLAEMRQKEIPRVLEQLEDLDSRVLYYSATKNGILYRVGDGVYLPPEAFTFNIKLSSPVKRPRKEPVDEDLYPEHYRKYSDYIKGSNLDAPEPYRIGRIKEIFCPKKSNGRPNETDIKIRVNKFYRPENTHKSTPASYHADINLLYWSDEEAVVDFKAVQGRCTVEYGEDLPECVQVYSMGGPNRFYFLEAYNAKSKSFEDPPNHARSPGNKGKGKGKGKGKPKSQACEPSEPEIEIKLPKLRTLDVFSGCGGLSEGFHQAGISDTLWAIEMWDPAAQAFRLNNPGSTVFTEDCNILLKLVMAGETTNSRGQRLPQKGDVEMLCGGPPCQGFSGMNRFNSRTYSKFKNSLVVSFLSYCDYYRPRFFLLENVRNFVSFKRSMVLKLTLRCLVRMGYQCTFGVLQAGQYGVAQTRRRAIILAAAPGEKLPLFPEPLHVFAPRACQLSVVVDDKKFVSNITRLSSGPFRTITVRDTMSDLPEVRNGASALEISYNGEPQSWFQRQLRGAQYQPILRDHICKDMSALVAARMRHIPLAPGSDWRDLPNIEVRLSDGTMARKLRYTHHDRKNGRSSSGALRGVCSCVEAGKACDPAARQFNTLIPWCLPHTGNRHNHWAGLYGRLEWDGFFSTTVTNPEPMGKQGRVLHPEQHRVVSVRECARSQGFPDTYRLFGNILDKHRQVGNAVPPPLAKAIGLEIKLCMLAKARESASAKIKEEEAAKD
# Experiment: inhibition of DNA methyltransferase DNMT1 – biochemical, molecular beacon, fluorescence, HinP1I cleavage, uHTS, primary screen (AID 588458)
# Conditions: at 10 µM, stronger effect = higher value
row,Structure (SMILES),inhibition (reported as % activation of signal)
1,CCN(C(=O)CSc1nnc2ccccn12)C1CCS(=O)(=O)C1 (stereo not given),3.22%
2,COc1ccc(NC(=O)CN(C)C(=O)c2cc(C3CC3)nn2-c2ccccc2)cc1,61.4% (active)
3,CC1CCCCC1NC(=O)c1cc(=O)[nH]c2ccccc12 (stereo not given),3.02%
4,CN(CCOc1ccccc1)C(=O)c1cc(COc2c(F)cccc2F)on1,1.59%
5,COC(=O)c1ccc(C(NC(=O)OCc2ccccc2)/C(F)=C/[C@@H](C)C(=O)O)cc1 (stereo not given in full),2.04%
6,C=Cc1ccc(C(=O)N2CCCC(CCC(=O)N3CCN(c4ccccn4)CC3)C2)cc1 (stereo not given),80.1% (active)
7,CCCC/C=C/c1cccc2nncn12,5.75%
8,Cn1cnc(C(F)(F)F)c1-c1ccc([N+](=O)[O-])cc1,3.01%
9,COc1cccc(CN(C)CC(=O)Nc2sc3c(c2C#N)CCC3)c1,-0.9%
10,Cc1csc(OCC(=O)Nc2ccc(C)c(C)c2)n1,-0.47%
11,CC(C)(C)C(=O)N(Cc1ccccc1)c1ccccn1,-1.5%
12,CN(C)CCNC(=O)c1cccc(-c2cnc3c(NC=O)cc(-c4cccc(C(F)(F)F)c4)cn23)c1,-1.67%
13,CCC(C)Cn1c(O)cc2nn(-c3nc4ccccc4s3)c(=O)c-2c1C (stereo not given),52.2% (active)
14,O=C(NC1CCCC1)C(NS(=O)(=O)c1ccc(Br)s1)c1ccccc1 (stereo not given),3.01%
15,Cn1cc(C2OC(=O)c3ccccc32)c2ccccc21 (stereo not given),1.23%
16,N#Cc1cc([N+](=O)[O-])ccc1NCC1CCCO1 (stereo not given),0.79%
17,CC(C)C(=O)Nc1oc(-c2ccccc2)cc1C#N,1.41%
18,COc1cc(C)c(C(C)C)cc1S(=O)(=O)n1ccnc1,27.6%
19,NC(CSC(c1ccccc1)(c1ccccc1)c1ccc(-c2ccccc2)cc1)C(=O)O (stereo not given),89% (active)
20,Oc1c(C(c2cccs2)N2CCN(c3ccc(F)cc3)CC2)sc2ncnn12 (stereo not given),5.11%
21,CC(C)Oc1ccc(CC(=O)NNC(=S)Nc2ccc(Br)cc2)cc1,-8.54%
22,COc1ccccc1-n1nnnc1S(=O)(=O)Cc1ccc(Cl)cc1,22%
23,COc1ccc(NC(=O)CCC(=O)Nc2cc(OC)c(NC(=O)c3ccco3)cc2OC)c(OC)c1,-1.01%

row,Structure (SMILES),inhibition (reported as % activation of signal)
1,OCC(O)C1OCOC(C(O)CO)C1O (stereo not given),-1.63%
2,O=C(NCCCN1CCOCC1)c1ccccc1NS(=O)(=O)c1ccc(F)cc1,0.01%
3,COc1ccc(S(=O)(=O)N2CCC(C(=O)NCCC(=O)Nc3ccccc3OC)CC2)cc1,3.13%
4,O=C(c1ccc(F)cc1)c1cn(Cc2ccc(F)cc2)c2cc3c(cc2c1=O)OCCO3,-8.26%
5,CCCOc1ccc(F)cc1-c1cc(C(=O)Nc2ccc(F)cc2)[nH]n1,-1.3%
6,O=C(COc1ccc(Cl)cc1)Nc1ccccc1CO,0.96%
7,COc1ccc(OCC(=O)NNC(=O)c2ccc(-c3ccccc3)cc2)cc1,59.6% (active)
8,Cc1ccc2nc(SC(C)C(=O)NCc3ccco3)[nH]c2c1 (stereo not given),-2.41%
9,Cc1ccccc1NC(=O)CN1C(=O)N/C(=C\c2cccn2-c2cccc(C(=O)O)c2)C1=O,92.6% (active)
10,COc1ccc(S(=O)(=O)N2CCOC2CNC(=O)C(=O)NCc2ccncc2)cc1OC (stereo not given),-1.09%
11,Cc1c(C(=O)N(Cc2ccccc2)Cc2cccnc2)cnn1-c1ccc(F)cc1,0.01%
12,O=C(c1cc(-c2ccco2)nc2ccccc12)N(Cc1nnc(-c2ccc(Cl)cc2)o1)C1CC1,13.4%
13,COc1cc(NS(=O)(=O)c2ccc(N/C=C(\C=O)c3nc4cc(Cl)ccc4o3)cc2)nc(OC)n1,-2.63%
14,CC(Oc1ccccc1)C(=O)Nc1oc(-c2ccco2)c(-c2ccco2)c1C#N (stereo not given),63.1% (active)
15,Cc1cc(C)nc(NS(=O)(=O)c2ccc(N/C=C\C(=O)c3cccs3)cc2)n1,-0.17%
16,O=C(CN1CCOCC1)N/N=C/c1ccc(-c2ccc(Br)cc2)o1,-2.15%
17,COc1ccc(C)cc1NC(=O)c1cc(-c2ccccc2)nc2c1cnn2C(C)C,-4.87%
18,CCN1C(=O)c2cccc3c(N)ccc1c23,51.2% (active)
19,COc1ccc(/C=C/C(=O)c2c(O)cc(OC)cc2OC)cc1,-2.91%
20,FC(F)(F)c1ccc(-c2cccc3c2C2CC3CCN2Cc2ccccc2)cc1 (stereo not given),5.02%
21,CCOc1cc(NC(=S)NCc2ccco2)c(OCC)cc1NC(=O)c1ccco1,-8.9%
22,COc1ccc(CC(=O)NCc2nnc(SCC(=O)Nc3ncc(C)s3)n2C)cc1,-1.25%
23,Cc1ccc2cc(C)c(N3CCC(C)CC3)nc2c1,80.8% (active)

row,Structure (SMILES),inhibition (reported as % activation of signal)
1,COc1ccc(CN2C[C@H]3CON(C)[C@H]3C[C@H]2c2ccc(-c3cccc(F)c3)cc2)cc1,-13.2%
2,COCCNC(=O)CCCn1c(=O)c2ccccc2n(Cc2cccc([N+](=O)[O-])c2)c1=O,-1.32%
3,OC[C@H]1O[C@@H](c2nc(-c3nc(-c4ccc(F)cc4)no3)cs2)[C@H](O)[C@@H](O)[C@H]1O,0.63%
4,O=C(CCC1CCCC1)N=C1SC2CS(=O)(=O)CC2N1Cc1ccccc1 (stereo not given),14.4%
5,CCCCN(C=O)c1c(CC)nc2c(OCCC3CCCCC3)cccn12,-6.04%
6,Cc1ccccc1CSCC(=O)NC(=O)NC(C)(C)C,-1.56%
7,Cc1cc(C(=O)OCC(=O)NCc2ccco2)c(C)n1-c1ccccc1,55.9% (active)
8,COc1ccc(C(=O)N2CCN(c3ccc(C(C)=O)cc3F)CC2)cc1S(=O)(=O)NC1CC1,3.83%
9,CC(=O)Nc1ccccc1Sc1ccc2c3c(cccc13)C(=O)N(c1ccc(C)cc1)C2=O,73.9% (active)
10,COc1ccc(NS(=O)(=O)c2ccc(C)c(C(=O)N(C)Cc3ccc(OC)cc3OC)c2)cc1,-0.59%
11,Cc1ccc(NC(=O)OCCNC(=O)c2ccncc2)cc1,0.6%
12,COc1ccc(S(=O)(=O)N2CCN(C(C)C(=O)Nc3ccc(C(C)C)cc3)CC2)cc1 (stereo not given),2.17%
13,C=CCOC(=O)C1=C(C)NC(C)=C(C(=O)OCC=C)C1c1cccs1,13.3%
14,COc1ccc(Cl)cc1S(=O)(=O)Nc1cccc(C(=O)O)c1,-3.3%
15,Clc1ccccc1CSc1nnc(-c2ccco2)c(-c2ccco2)n1,92.8% (active)
16,Cc1ccc(S(=O)(=O)CCC(=O)OCC(=O)NCCc2ccc(S(N)(=O)=O)cc2)cc1,-1.16%
17,C/C(=N/N1CCN(Cc2cccc3ccccc23)CC1)c1cccnc1,-1.56%
18,CCOc1cc(NC(=O)c2ccco2)c(OCC)cc1NC(=O)COc1ccccc1,67.3% (active)
19,CCc1nnc(NC(=O)c2ccco2)s1,4.22%
20,Cc1ccc(-c2cc(C(=O)NCc3cn(C)nc3C)c3cc(Br)ccc3n2)cc1,54.2% (active)
21,O=C(Nc1nc(-c2ccco2)c(-c2ccco2)s1)c1ccco1,80.6% (active)
22,CC(C)(C(=O)N1CCC1(C)C(=O)NS(=O)(=O)c1ccc(Br)cc1)c1ccccc1 (stereo not given),1.25%
23,CCCCN(C)CCNC(=O)CSCc1ccc(C)cc1,1.5%

row,Structure (SMILES),inhibition (reported as % activation of signal)
1,Cc1ccc(NS(=O)(=O)c2c(C)[nH]c(C)c2C(=O)N2CCCCC2)c(C)c1,12.2%
2,CCN(CC)c1ccc(NC(=O)c2ccc(Cl)nc2)cc1,-2.12%
3,O=C(COc1cccc2c1CCNC2=O)NC1CCCCC1,0.71%
4,Cc1ccc(/C=C/C(=O)Nc2ccc([N+](=O)[O-])c(NC(=O)/C=C/c3ccc(C)o3)c2)o1,86.1% (active)
5,O=C(COC(=O)c1cnc(Cl)c(Cl)c1)NCc1ccco1,30.3%
6,N#Cc1cccc(NC(=O)COC(=O)c2ccccc2C(=O)c2ccc(Cl)c([N+](=O)[O-])c2)c1,-3.9%
7,O=C(CCc1nnc2ccc(NCc3ccco3)nn12)Nc1cc(F)ccc1F,29.7%
8,COc1ccc(-c2cc(NC=O)c3ncc(-c4cc(OC)c(OC)c(OC)c4)n3c2)c(OC)c1,-21.8%
9,COc1cccc(NC(=O)CN(C)C(=O)c2cc(C3CC3)nn2-c2ccccc2)c1,-5.25%
10,COc1ccc(S(=O)(=O)N2CCCCC2c2cc(C(=O)NCc3ccc(F)cc3)no2)cc1 (stereo not given),6.18%
11,CSc1ccccc1NC(=O)C(C)N1C(=O)c2ccccc2S1(=O)=O (stereo not given),-0.34%
12,O=C(NCCS(=O)(=O)c1ccc(Br)cc1)c1ccccc1Cl,2.79%
13,C[C@H]([C@@H](O)[C@@H](O)[C@@H](C)C(C)(C)C)[C@H]1CC[C@H]2C3CC[C@H]4C[C@H](OS(=O)(=O)O)[C@@H](OS(=O)(=O)O)C[C@]4(C)[C@H]3CC[C@]12C (stereo not given in full),46.8%
14,COc1ccc(CCc2nnc(CCC(=O)NCc3cnn(-c4ccccc4C)c3)o2)cc1,-0.69%
15,Cc1nnc(N(Cc2ccco2)C(=O)c2ccno2)s1,-1.27%
16,N#Cc1c(N2CCCCC2)nc(N)c2c(N)nc(SCC(=O)O)cc12,52.1% (active)
17,O=c1[nH]c(SCc2cccc(F)c2)nc2ccccc12,-0.9%
18,Cc1ccn2c(=O)nc(SCC(=O)NCc3ccc(F)cc3)nc2c1,-6.32%
19,ON=C1/C(=N\O)CC2(C/C1=N/O)OCCO2,12.4%
20,O=C(NNS(=O)(=O)c1ccccc1C(F)(F)F)c1cc2ncc(C(F)(F)F)cc2s1,5.47%
21,O=C(CN1CCCSc2ccccc21)N1CCN(S(=O)(=O)c2ccccc2)CC1,-0.81%
